Source: PubChem
ClpP mod: qHTS Assay for Activators of ClpP; Potency, µM (top dose mostly 57.5 µM); 1.9% of 340,000 active; purified B. subtilis ClpP, FRET peptide cleavage, 20 min; active = well fitted falling curve with a large enough effect; inconclusive = small, poorly fitted or top-dose-only effect; inactive = no such curve, though single readings can be large or run the other way; also: the source files actives as falling curves though it sought activators and does not explain the sign; nearly all actives have a fitted effect of over 65% in size
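ClpP 10 microg/mL final, pH 8 Tris/KCl buffer with BSA, glycerol, Tween-20; compound pinned in; FRET-FV substrate; RT 20 min; Ex320/Em430; ΔFRET vs ADEP 5.8 microM, DMSO, no enzyme.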
IL1B secr inh: inflammasome signaling inhibition, IL-1 beta readout | THP-1 LPS/ATP IL-1B secretion, AlphaLISA, 16 h; stronger effect = lower value | activity change, % at 57.5 µM | 4.7% of 360,000 active | AID 743279; in the data active = activity change below about -50%; inconclusive = mostly about -30% to -49%
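Secreted IL-1B measured by AlphaLISA bead assay after 16 h compound exposure of THP-1 cells; compounds (final up to 57.5 uM) added 1 h before LPS (250 ng/mL) and ATP (1.25 mM) stimulation; lower signal means less secretion.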
TDP1 cell CPT: growth inhibition of DT40 Tdp1-/-;hTDP1 cells with camptothecin (screen for TDP1 inhibitors). 12% of 420,000 active. Potency, µM (highest dose often 46.2 µM), hits mostly inhibitors. chicken DT40 Tdp1-/-;hTDP1 cells + 20 nM CPT, ATP luminescence, 48 h; also: nearly all actives have a fitted effect of over 55% in size
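Chicken DT40 Tdp1-/- cells complemented with human TDP1, 400 cells/well, exposed to compounds plus 20 nM camptothecin for at least 48 h at 37 C; viability read as ATP content by CellTiter-Glo luminescence.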
DRD3 agonist: D3 dopamine receptor (human) agonism; P35462; max activation, %; 0.58% of 410,000 active; D3R DiscoveRx beta-arrestin cells, luminescence, 90 min; in the data active = max activation above about 30%
Target sequence (P35462 whole entry, looked up): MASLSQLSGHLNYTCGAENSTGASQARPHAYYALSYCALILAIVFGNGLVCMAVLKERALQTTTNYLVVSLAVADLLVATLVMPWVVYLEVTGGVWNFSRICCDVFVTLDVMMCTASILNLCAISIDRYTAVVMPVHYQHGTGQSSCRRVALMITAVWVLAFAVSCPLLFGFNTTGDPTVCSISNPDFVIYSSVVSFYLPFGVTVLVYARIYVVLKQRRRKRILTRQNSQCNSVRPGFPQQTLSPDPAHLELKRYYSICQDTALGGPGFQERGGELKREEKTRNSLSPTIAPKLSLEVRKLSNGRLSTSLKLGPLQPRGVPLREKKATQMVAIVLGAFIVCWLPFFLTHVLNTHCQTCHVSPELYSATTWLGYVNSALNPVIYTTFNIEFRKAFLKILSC
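Cells at 1500/well, incubated overnight, then treated with pinned compounds (dopamine as control) for 90 min at 37 degrees C. DiscoveRx reagent added for 30 - 60 minutes at room temperature; luminescence read.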
DT40 TDP1 no CPT: qHTS for Inhibitors of human tyrosyl-DNA phosphodiesterase 1 (TDP1): qHTS in cells in absence of CPT. DT40 Tdp1-/- hTDP1 cells, no CPT, ATP luminescence, 48 h. Potency, µM (highest dose often 46.2 µM), hits mostly inhibitors. 15% of 420,000 active; also: nearly all actives have a fitted effect of over 55% in size
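No-CPT arm: Tdp1-/-;hTDP1 DT40 cells (400/well) plus compounds, incubated ≥48 hr at 37 °C. Readout CellTiter-Glo luminescence.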
DRD3 antagonist: D3 dopamine receptor (human) antagonism; P35462; D3R cells, DiscoveRx beta-arrestin luminescence, antagonist mode; stronger effect = lower value; max response, negative = inhibition, %; 2.5% of 360,000 active; AID 652054; in the data active = max response below about -50%; inconclusive = no clear call, values can overlap the other calls
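Cells plated overnight at 1500 cells/well, then exposed to library compounds with dopamine controls for 90 minutes at 37 degrees C. DiscoveRx reagent added for 30–60 minutes at room temperature; luminescence read, quantitative HTS format.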
Each line names hits and unclear results; the compound was inactive in the other large screens. Only some compounds are listed: those with a hit (about 21% of all), similar ones and a draw of the others. Unless noted, calls follow the shape of the dose curve; as a rule, active = well fitted inhibition curve with a large enough effect; inconclusive = small, poorly fitted or top-dose-only effect; inactive = flat fitted curve, though single readings scatter.

Cc1cccc(-c2nc3ccccc3c(=O)[nH]2)c1	none
CC(C)(C)NC(=O)CCc1ncc(C(F)(F)F)cc1Cl	none (no result: ClpP mod)
OC(c1ccccc1)c1ncc(-c2ccccc2F)[nH]1 (stereo not drawn)	none
COC(=O)c1c(-c2cccs2)csc1NC(=O)c1ccc(C)cc1	ClpP mod inconclusive, DT40 TDP1 no CPT inconclusive (no result: IL1B secr inh, DRD3 antagonist)
Cc1cc(CN2CCN(CCC#N)CC2)c(O)c(C2(C)CCCCC2)c1	TDP1 cell CPT 16µM, DT40 TDP1 no CPT 21µM
COc1ccccc1CNC(=O)c1cccc(Nc2nc3ccccc3n3nnnc23)c1	TDP1 cell CPT inconclusive, DT40 TDP1 no CPT inconclusive (no result: IL1B secr inh, DRD3 antagonist)
O=C1OC2(c3ccc(O)cc3Oc3cc(O)ccc32)c2ccccc21	TDP1 cell CPT inconclusive, DRD3 agonist 30 (no result: ClpP mod, IL1B secr inh, DRD3 antagonist)
COc1cccc(CN2CCN(c3cccc(C(F)(F)F)c3)CC2)c1OC	TDP1 cell CPT inconclusive, DT40 TDP1 no CPT inconclusive, DRD3 antagonist -73
O=C(CSc1nnc(CNC(=O)c2cccc(C(F)(F)F)c2)o1)NC1CCCC1	none
COc1cc(CNC(=O)c2cnc3c(-c4cccc(C)c4)c(C)nn3c2C)cc(OC)c1OC	TDP1 cell CPT 12µM, DT40 TDP1 no CPT 16µM (no result: IL1B secr inh, DRD3 antagonist)
CSc1cccc(NC(=S)N(Cc2ccc(C)cc2)Cc2cccnc2)c1	TDP1 cell CPT inconclusive, DT40 TDP1 no CPT 21µM (no result: ClpP mod)
Cc1ccc(S(=O)(=O)c2c(N)n(CCC(C)C)c3nc4ccccc4nc23)cc1	ClpP mod 25µM, IL1B secr inh -63, TDP1 cell CPT inconclusive, DT40 TDP1 no CPT inconclusive
Cc1ccc(CN2CCc3nnc(C(NC(=O)c4ccoc4)C(C)C)n3CC2)cc1C (stereo not drawn)	none (no result: ClpP mod, IL1B secr inh, DRD3 agonist, DRD3 antagonist)
CC1CC(C)(C)CC2(C1)NC(=O)N(CC(=O)NCc1ccccc1F)C2=O (stereo not drawn)	none
CCOc1cc(C(=O)N(C)CC(=O)Nc2cccc3ccccc23)ccc1OC	none
CCCCNC(=O)c1c[nH]c2ccc(S(=O)(=O)N3CCOCC3)cc2c1=O	none (no result: ClpP mod)
Cc1ccc(-n2c(SCC(=O)Nc3ccc4c(c3)OCO4)nc3c([nH]c4ccccc43)c2=O)cc1	ClpP mod inconclusive, DT40 TDP1 no CPT inconclusive (no result: IL1B secr inh, DRD3 antagonist)
CCOc1ccc(-c2nc(CSCC(=O)N3CCN(c4cccc(OC)c4)CC3)c(C)o2)cc1	TDP1 cell CPT 23µM, DT40 TDP1 no CPT inconclusive
O=C(NCCCN1CCN(c2ccccc2F)CC1)C1COc2ccccc2C1 (stereo not drawn)	TDP1 cell CPT 26µM, DT40 TDP1 no CPT inconclusive (no result: IL1B secr inh, DRD3 antagonist)
COc1ccc(C(=O)CSC2=C(C#N)C3(CCCCC3)C(C#N)=C(N)N2)cc1	TDP1 cell CPT inconclusive, DT40 TDP1 no CPT 16µM
COc1ccc(/C=C2\N=C(c3ccccc3)N(c3ccc(C(=O)O)cc3)C2=O)cc1OC	none (no result: ClpP mod)
CN1/C(=C/C(=O)CSc2ccccc2C(=O)O)C(C)(C)c2ccccc21	TDP1 cell CPT inconclusive, DT40 TDP1 no CPT 9.2µM
COc1cccc(/C(C#N)=C/c2c(-c3ccc(Cl)cc3)nc3c(C)cccn23)c1	IL1B secr inh -65.4, TDP1 cell CPT 20.6µM, DT40 TDP1 no CPT 18.4µM
COc1ccc(OC)c(CNC(=O)c2ccc3c(c2)c(C)c(C)n3Cc2ccc(Cl)cc2)c1	ClpP mod 32µM, TDP1 cell CPT 16µM, DT40 TDP1 no CPT inconclusive (no result: IL1B secr inh, DRD3 antagonist)
NCCCN(Cc1ccc(Cl)c(Cl)c1)c1ccccn1	TDP1 cell CPT 10µM, DT40 TDP1 no CPT 8.9µM (no result: IL1B secr inh, DRD3 agonist, DRD3 antagonist)
O=C1c2ccccc2C(c2nnnn2-c2ccc3c(c2)OCCO3)N1Cc1ccccc1 (stereo not drawn)	TDP1 cell CPT inconclusive, DT40 TDP1 no CPT inconclusive
Cc1nc2ccc(C(=O)N(C)Cc3ccccc3)cn2c1N(C)C(=O)CCc1ccccc1	TDP1 cell CPT inconclusive
CCOC(=O)c1c(C)c(-c2ccccc2)n(CC(=O)NC(CC)Cc2ccccc2)c1C (stereo not drawn)	TDP1 cell CPT inconclusive, DT40 TDP1 no CPT inconclusive (no result: IL1B secr inh, DRD3 antagonist)
